Source: PubChem
The list is not random: actives were taken first. Their share in the collection is about 2.8%.
PglD inh = C. jejuni PglD acetyltransferase inhibitors, primary screen, biochemical, DTNB colorimetric, single point; UDP-N-acetylbacillosamine N-acetyltransferase PglD (Campylobacter jejuni); purified PglD enzyme, DTNB colorimetric CoA detection; inhibition, % at 12.5 µM; 0.098% of 360,000 active; AID 602405, 2012; in the data active = inhibition above about 16%, passing the limit was not always enough; inconclusive = no clear call, values can overlap the other calls
dFosB activator = activators of delta FosB homodimer, primary screen, biochemical, fluorescence polarization, TAMRA-CDK5 oligo, single point. purified delta FosB; percent of positive-control signal above neutral wells. AID 493131, 2011. 0.99% of 340,000 active. activation, % at 25 µM. Protein FosB (Mus musculus), P13346;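 active = mean activation above about 17%, with every replicate also reaching it, limit read from the data, passing the limit was not always enough; inconclusive = only one of the two conditions met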
PvdQ acylase = P. aeruginosa PvdQ acylase inhibitors, primary screen, biochemical, fluorescence, plate reader and imaging, single point. purified PvdQ acylase. inhibition, % at 10 µM. 0.063% of 340,000 active. AID 488965, 2010; in the data active = inhibition above about 30%, passing the limit was not always enough; inconclusive = no clear call, values can overlap the other calls
FGF22 binding = binders of human FGF22 protein, primary screen, FGF22 synaptogenesis inhibitor project, biophysical, thermal shift, single point | 1.5% of 340,000 active | recombinant FGF22 thermal shift, SYPRO orange fluorescence; percent of sucrose octasulfate shift, DMSO zero | AID 651658, 2012 | activity (Tm shift, normalised), % at 9.99 µM | Fibroblast growth factor 22 (Homo sapiens), Q9HCT0;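 active = mean Tm shift, scaled 0 neutral to 100 positive control, at about 1.3% or above, every replicate too, limit read from the data; inconclusive = no clear call, values can overlap the other calls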
Target sequence (Q9HCT0 whole entry, looked up): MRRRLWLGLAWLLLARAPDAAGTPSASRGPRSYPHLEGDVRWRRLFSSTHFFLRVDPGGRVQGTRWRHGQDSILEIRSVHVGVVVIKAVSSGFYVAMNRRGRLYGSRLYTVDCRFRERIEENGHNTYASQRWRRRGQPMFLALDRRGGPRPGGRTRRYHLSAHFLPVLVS
CDK5 p35 inh = inhibitors of human CDK5/p35 kinase, primary screen, biochemical, single concentration; Cyclin-dependent kinase 5 (Homo sapiens) + Cyclin-dependent kinase 5 activator 1 (Homo …; Recombinant CDK5/p35, ADP-Glo luminescence, 60 min; inhibition, % at 10 µM; 0.01% of 330,000 active;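 active = highest replicate inhibition of at least 50% and at least 75% of replicates reaching 50%; inconclusive = only one of the two criteria met; inactive = both criteria failed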
Target sequence (Q00535 whole entry, looked up): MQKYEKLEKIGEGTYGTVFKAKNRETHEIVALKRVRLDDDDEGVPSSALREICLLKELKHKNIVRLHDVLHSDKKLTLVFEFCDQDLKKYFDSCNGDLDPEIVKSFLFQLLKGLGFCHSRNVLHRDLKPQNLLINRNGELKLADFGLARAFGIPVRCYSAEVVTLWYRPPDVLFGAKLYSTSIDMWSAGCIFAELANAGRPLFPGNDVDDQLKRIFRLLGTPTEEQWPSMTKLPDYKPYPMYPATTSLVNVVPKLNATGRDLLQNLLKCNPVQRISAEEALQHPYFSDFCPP
Target sequence (Q15078 whole entry, looked up): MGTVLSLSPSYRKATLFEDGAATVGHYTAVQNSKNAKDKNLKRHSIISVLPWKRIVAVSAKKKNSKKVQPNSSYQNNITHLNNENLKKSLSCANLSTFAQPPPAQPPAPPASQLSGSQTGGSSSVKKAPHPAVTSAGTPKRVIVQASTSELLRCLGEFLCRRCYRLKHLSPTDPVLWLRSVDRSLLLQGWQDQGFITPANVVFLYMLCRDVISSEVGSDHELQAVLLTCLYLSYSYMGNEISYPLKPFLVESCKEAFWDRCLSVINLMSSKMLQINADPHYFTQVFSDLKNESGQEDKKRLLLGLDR
SIRT5 inh = SIRT5 desuccinylase inhibitors, primary screen, biochemical, fluorescence imaging, single point, set 5; NAD-dependent protein deacylase sirtuin-5, mitochondrial (Homo sapiens), Q9NXA8; Purified SirT5, succinyl-peptide AMC, trypsin-coupled fluorescence; inhibition, % at 15 µM; 1.1% of 330,000 active; in the data active = inhibition above about 15%; inconclusive = no clear call, values can overlap the other calls
Of the large screens only hits and unclear results are named; the others gave an inactive call.

O=C(Nc1nccs1)[C@@H]1[C@@H](CO)[C@@H]2Cn3c(cccc3=O)[C@@H]2N1C(=O)C1CCC1	none (no result: dFosB activator, PvdQ acylase, CDK5 p35 inh)
CNC[C@H]1Oc2c(NC(=O)Nc3ccc(OC)cc3)cccc2C(=O)N([C@H](C)CO)C[C@@H]1C	none (no result: dFosB activator, PvdQ acylase, CDK5 p35 inh)
COc1cc(C(=O)NCc2ccncc2)cc(OC)c1OC	FGF22 binding 43 (no result: PglD inh)
CCc1ccc2oc(C(=O)Nc3nonc3CC)c(C)c2c1	none
CNC[C@@H]1OCCCC[C@H](C)Oc2ccc(NC(=O)CCC(F)(F)F)cc2C(=O)N([C@@H](C)CO)C[C@H]1C	none (no result: dFosB activator, PvdQ acylase, CDK5 p35 inh)
Cc1cc(C)n(CC(O)Cn2c3ccccc3c3ccccc32)c(=O)n1 (stereo not drawn)	none (no result: FGF22 binding, SIRT5 inh)
CC(C)(C)n1nnnc1C(c1cccnc1)N1CCOCC1 (stereo not drawn)	SIRT5 inh 19.8
O=C(CNC(=O)Cc1ccccc1)N=Nc1c(O)n(Cc2ccc3c(c2)OCO3)c2ccccc12	dFosB activator 19.6 (no result: SIRT5 inh)
C=CCn1ncc(OC)c(Cl)c1=O	SIRT5 inh 24 (no result: PglD inh)
C[C@H](CO)N1C[C@H](C)[C@H](CN(C)S(=O)(=O)c2ccc(Cl)cc2)OCCCC[C@H](C)Oc2ccc(NS(=O)(=O)c3ccc(F)cc3)cc2C1=O	SIRT5 inh 22.6 (no result: dFosB activator, PvdQ acylase, CDK5 p35 inh)
COc1ccc(-c2cn3cc(C)ccc3n2)cc1F	PvdQ acylase 59
COc1ccc(OC)c(NC(=O)c2[nH]c(C)c(C(C)=O)c2C)c1	none (no result: FGF22 binding, SIRT5 inh)
COc1ccc(S(=O)(=O)Nc2ccc3c(c2)C(=O)N([C@H](C)CO)C[C@H](C)[C@@H](CN(C)C(=O)Cc2ccccc2)OCCCC[C@H](C)O3)cc1	none (no result: dFosB activator, PvdQ acylase, CDK5 p35 inh)
O=[N+]([O-])c1cc(CN2CCN(c3cccc(C(F)(F)F)c3)CC2)c2cccnc2c1O	FGF22 binding 43 (no result: PglD inh)
Cc1ccccc1C(=O)Nc1ccccc1-c1nnn(CC(=O)Nc2ccc3c(c2)OCCO3)n1	dFosB activator 31 (no result: FGF22 binding, SIRT5 inh)
COc1ccccc1OCC(=O)NNC(=O)CCCC(=O)NNC(=O)COc1ccccc1OC	none
O=C(c1nn(-c2ccccc2)c(=O)c2ccccc12)N1CCN(c2ccccn2)CC1	none (no result: FGF22 binding, SIRT5 inh)
COc1ccc(NC(=O)c2ccc(-c3ccc(-c4noc(C)n4)cc3C)cc2)cc1N1CCN(C)CC1	dFosB activator 21.1
C#CCNC(=O)C[C@@H]1C[C@@]2(C(=O)OCC)CCCC=C2N(CCCCCCCC)C1=O	SIRT5 inh 17 (no result: PglD inh, dFosB activator, PvdQ acylase, CDK5 p35 inh)
C[C@H](CO)N1C[C@H](C)[C@H](CN(C)C(=O)Nc2cccc(F)c2)Oc2cc(/C=C/c3ccccc3)ccc2S1(=O)=O	none (no result: dFosB activator, PvdQ acylase, CDK5 p35 inh)
CCc1ccc(NC(=O)C2CCCN(S(=O)(=O)c3cccnc3)C2)cc1 (stereo not drawn)	none (no result: PglD inh)
O=C(N[C@H]1CC[C@@H](CCNS(=O)(=O)c2ccc(F)cc2)O[C@H]1CO)C1CCC1	none (no result: dFosB activator, PvdQ acylase, CDK5 p35 inh)
CCN(C(=O)CSc1nc(-c2cccs2)nc2ccccc12)C1CCS(=O)(=O)C1 (stereo not drawn)	none
CCOC(=O)Cc1csc(NC(=O)CCSc2ccccc2)n1	FGF22 binding 2.5
O=C(Nc1ccc2c(c1)OCO2)c1ccc(S(=O)(=O)N2CCCC2)cc1	FGF22 binding 45 (no result: PglD inh)
Cc1ccc(NC(=O)CN2C(=O)S/C(=C\c3ccc(OCC(=O)O)c(Br)c3)C2=O)cc1	SIRT5 inh 17
C/C=C/c1cnc2c(c1)C(=O)N([C@@H](C)CO)C[C@H](C)[C@@H](CN(C)C(=O)NC1CCCC1)O2	SIRT5 inh 17 (no result: dFosB activator, PvdQ acylase, CDK5 p35 inh)
Cc1ccc(S(=O)(=O)N(C)C[C@@H]2OCCCC[C@@H](C)Oc3ccc(NC(=O)CCC(F)(F)F)cc3C(=O)N([C@H](C)CO)C[C@@H]2C)cc1	none (no result: dFosB activator, PvdQ acylase, FGF22 binding, CDK5 p35 inh)
COc1ccc(S(=O)(=O)N(C)C[C@H]2OCCCC[C@H](C)Oc3ccc(NS(=O)(=O)c4ccc(C)cc4)cc3C(=O)N([C@@H](C)CO)C[C@H]2C)cc1	SIRT5 inh 19.6 (no result: dFosB activator, PvdQ acylase, CDK5 p35 inh)
CCOC(=O)Cc1csc(NC(=O)Cn2cnc3c2c(=O)n(C)c(=O)n3C)n1	SIRT5 inh 25.3 (no result: PglD inh)
C[C@H]1CCCCO[C@H](CN(C)S(=O)(=O)c2ccc(Cl)cc2)[C@@H](C)CN([C@@H](C)CO)C(=O)c2cc(NS(=O)(=O)c3ccc(F)cc3)ccc2O1	SIRT5 inh 23.5 (no result: dFosB activator, PvdQ acylase, CDK5 p35 inh)
C/C=C/c1ccc2c(c1)O[C@H](CN(C)Cc1ccc(F)cc1)[C@@H](C)CN([C@H](C)CO)S2(=O)=O	none (no result: dFosB activator, PvdQ acylase, CDK5 p35 inh)
CNS(=O)(=O)c1ccc(NC(=S)Nc2ccc3c(c2)OCO3)cc1	FGF22 binding 43 (no result: PglD inh)
C[C@@H]1CCCCO[C@@H](CN(C)S(=O)(=O)c2ccc(Cl)cc2)[C@H](C)CN([C@@H](C)CO)C(=O)c2cc(NC(=O)Nc3ccc4c(c3)OCO4)ccc2O1	none (no result: dFosB activator, PvdQ acylase, CDK5 p35 inh)
CC(C)C#Cc1ccc2c(c1)O[C@@H](CN(C)C(=O)c1cccnc1)[C@H](C)CN([C@@H](C)CO)S2(=O)=O	none (no result: dFosB activator, PvdQ acylase, CDK5 p35 inh)
Cc1ccc(S(=O)(=O)N[C@H]2C=C[C@@H](CC(=O)NC3CCCCC3)O[C@H]2CO)cc1	none (no result: dFosB activator, PvdQ acylase, CDK5 p35 inh)
COc1cccc(N2CCc3c(C)nc4ccc(Cl)cc4c32)c1	none
CC(=O)Nc1cccc(/C(C)=N/Nc2ccc(S(=O)(=O)Nc3ccccc3C(=O)O)cc2[N+](=O)[O-])c1	SIRT5 inh 21
CCS(=O)(=O)N(C)C[C@@H]1N[C@H](CO)[C@@H]1c1ccc(C#CC(C)C)cc1	none (no result: PglD inh, dFosB activator, PvdQ acylase, FGF22 binding, CDK5 p35 inh)
CC(=O)N(C)C[C@H]1Oc2cc(C#CC(C)C)ccc2S(=O)(=O)N([C@@H](C)CO)C[C@@H]1C	none (no result: dFosB activator, PvdQ acylase, CDK5 p35 inh)
COc1ccc(NC(=O)CN2CCN(c3ccccn3)CC2)cc1Cl	SIRT5 inh 29
COc1cc2[nH]c(=O)n(CCCCCC(=O)NCCCN3CCC(C)CC3)c(=O)c2cc1OC	none (no result: FGF22 binding, SIRT5 inh)
COc1cc(COC(C)=O)ccc1OC(C)=O	none (no result: PglD inh, dFosB activator, PvdQ acylase, CDK5 p35 inh)
CCCN(C)C[C@@H]1OCCCC[C@@H](C)Oc2ccc(NC(=O)NC(C)C)cc2C(=O)N([C@H](C)CO)C[C@@H]1C	none (no result: dFosB activator, PvdQ acylase, CDK5 p35 inh)
CC(=O)N1CC2(C1)[C@@H](c1ccccc1)[C@H](CO)N2C(=O)c1ccncc1	none (no result: PglD inh, dFosB activator, PvdQ acylase, CDK5 p35 inh)
CC(C)CC#Cc1ccc2c(c1)O[C@H](CN(C)C(=O)C1CCC1)[C@@H](C)CN([C@H](C)CO)S2(=O)=O	none (no result: dFosB activator, PvdQ acylase, CDK5 p35 inh)
Cc1cccc(OCC(=O)Nc2ccc(N3CCCC3)cc2)c1C	dFosB activator 47 (no result: FGF22 binding, SIRT5 inh)
c1ccc(CCCNc2ncnc3nc[nH]c23)cc1	SIRT5 inh 17.7
